HCMV inh: qHTS Assay for inhibitors of the human cytomegalovirus (HCMV) | HFF cells, HCMV-luciferase reporter, 72 h; active compounds read low | activity change, negative = inhibition, % at 57.5 µM | hit rate 4.5% among 410,000 | AID 1259415, 2018; in the data active = activity change below about -60%; inconclusive = no clear call, values can overlap the other calls; inactive = above about -39%; note: % is set by controls: 0 for no effect and ±100 for the full control effect
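Two-dose cell screen: HFF monolayers treated with compounds and infected with luciferase-expressing HCMV at 1 PFU/cell, 72 h at 37C, then lysed for luciferase measurement.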
CHX counter: Cycloheximide Counterscreen for Small Molecule Inhibitors of Shiga Toxin; cell reporter, cycloheximide protein synthesis inhibition counterscreen; max response, %; hit rate 12% among 300,000; AID 2314, 2010; in the data active = max response mostly above about 13%, no sharp cut-off; inactive = mostly below about 14%; note: read at 38.3 µM for the half of the compounds with a filed dose; 0% is about no effect
Pf growth 48h: Primary qHTS for delayed death inhibitors of the malarial parasite plastid, 48 hour incubation; AID 504832, 2011; hit rate 5.9% among 310,000; Potency, µM (top dose mostly 28.7 µM), for the others: top-dose activity change, negative = inhibition, hits mostly inhibitors; P. falciparum luciferase growth in erythrocytes, 48 h; note: potency is the fitted concentration of half-maximal effect; % is set by controls: 0 for no effect and ±100 for the full control effect
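Luciferase-expressing parasites in RBCs, 2% Hct / 0.1% parasitemia final; RPMI 1640 + 0.5% Albumax; 37 C, 5% CO2, one generation; luminescence read-out, lower signal = inhibition.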
Shiga toxin inh: A qHTS for Small Molecule Inhibitors of Shiga Toxin; Vero cells, Shiga toxin protein synthesis inhibition reporter; inhibition, % at 38.7 µM; hit rate 9.2% among 290,000; AID 2315, 2010; in the data active = inhibition mostly above about 28%, no sharp cut-off; inactive = mostly below about 43%; note: 0% is about no effect
HCV inhibitor: qHTS Assay for Inhibitors of Hepatitis C Virus (HCV) | Huh7.5.1 HCVcc-Cre infection, luciferase reporter, 44 h | Potency, µM (top dose mostly 41.8 µM), for inactives: at the highest dose activity change, negative = inhibition, hits mostly inhibitors | hit rate 3.4% among 340,000 | AID 651820, 2012; note: potency is the fitted concentration of half-maximal effect; % is set by controls: 0 for no effect and ±100 for the full control effect
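Seed cells (1,000/well) for 4 h; treat with compound and infect with HCVcc-Cre, moi about 0.5. Incubate 44 h, then detect luciferase activity.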
Pf growth 96h: Primary qHTS for delayed death inhibitors of the malarial parasite plastid, 96 hour incubation | hit rate 6.9% among 320,000 | AID 504834, 2011 | Potency, µM (doses to about 28.7 µM), for inactives: at the top dose activity change, negative = inhibition, hits mostly inhibitors | P. falciparum luciferase reporter growth, 96 h; note: potency is the fitted concentration of half-maximal effect; % is set by controls: 0 for no effect and ±100 for the full control effect
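Infected RBCs, 2% Hct / 0.05% parasitemia final; luciferase-reporter P. falciparum; cpd 96 h, 37 C, 5% CO2; luciferase detection reagent; luminescence.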
* marks the source's active call; other numbers are inactive results; ? = inconclusive; . = no result given; [ ] = another dose, or the depositor's remark. Rows were chosen to be rich in hits. Some 21% of all compounds tested hit in one or more screens of this group. Unless noted, calls come from the whole dose curve; as a rule, active = well fitted inhibition curve with a large enough effect; inconclusive = small, poorly fitted or top-dose-only effect, or another doubt; inactive = no such curve, though single readings can be large or run the other way.

SMILES	HCMV inh	CHX counter	Pf growth 48h	Shiga toxin inh	HCV inhibitor	Pf growth 96h
COc1cc(OC)cc(N2C(=O)CSCC2=O)c1	43	-1	2.6µM*	2	17%	25%
CCOc1ccc(NC(=O)CN(C)C(=O)c2ccc3nc(CC)c(CC)nc3c2)cc1OCC	-18	.	?	.	?	?
COCC(C)NC(=O)CCc1nnc(C2(c3ccc(Cl)cc3)CCC2)o1 (stereo not drawn)	25	30*	14%	41*	1%	-3%
CCc1ccc(C2C(C#N)=C(N)C(C#N)(C#N)C3=CCC(C(C)(C)C)CC32)cc1 (stereo not drawn)	.	16	13µM*	23	?	13µM*
COc1ccc(Nc2cc(C)c3cc([N+](=O)[O-])ccc3n2)cc1	-39	11*	-8%[0.00184 µM]	21	?	50%
COc1cc(NC(=S)Nc2ncccc2C)cc(OC)c1OC	23	20*	-25%	41	-8%	7%
CCC(C)Nc1nc2c(c(=O)n(C)c(=O)n2C)n1Cc1cccc(C)c1 (stereo not drawn)	5	-7	15µM*	-6	-11%	74%
CC(Oc1ccc(Br)cc1)C(=O)Nc1cc(S(=O)(=O)N2CCOCC2)ccc1N1CCCC1 (stereo not drawn)	-26	.	?	.	0%[8.37 µM]	13µM*
CCN1C(=C2C(=O)c3ccccc3C2=O)C=Cc2ccccc21	33	25*	.	39*	-17%	9%
CCOC(=O)c1ccc(CN(Cc2ccccc2)S(=O)(=O)c2ccc(C)cc2)cc1	0	.	.	.	.	.
CCOC(=O)C1=C(CNCc2ccccc2Cl)NC(=O)NC1c1cccc([N+](=O)[O-])c1 (stereo not drawn)	-15	-2	?	-4	?	0.93µM*
COc1cc(/C=C/C(=O)Nc2ccc(N3CCCCC3)c(S(=O)(=O)Nc3ccccc3Cl)c2)cc(OC)c1OC	?	-1	13µM*	-6	12%	4.1µM*
OC1CCC(NC(=S)Nc2ccc(SC(F)F)cc2)CC1 (stereo not drawn)	57	36*	142%	75*	12%	26%
O=C(Cc1ccc(Cl)cc1)N1CCc2ccccc2C1	47	.	.	.	-2%	.
CCc1nn(CC(=O)NCCc2ccc(OC)c(OC)c2)c(=O)c2cc3occc3n12	-5	.	.	.	.	.
CCc1ccc2c(CN3CCN(S(=O)(=O)c4ccc5c(c4)OCCO5)CC3)cc(=O)oc2c1	-22	3	9.3µM*	-6	?	?
COc1ccc2c(c1)c(C(=O)N/N=C/c1cn(C)c3ccccc13)c(C)n2C	79	0	-20%	-14	-23%	-10%
COc1cc2c(cc1OC)CN(C(=O)Cc1c(F)cccc1Cl)CC2	-38	-2	0%	-11	?	5%
O=C(CCCC(=O)N(c1ccc(F)cc1)C(C(=O)NC1CCCC1)c1ccc(O)cc1)Nc1ccccn1 (stereo not drawn)	-10	-3	-4%	16	-11%	-18%
CCN(CC)S(=O)(=O)c1ccc(N/N=C(\C)c2ccc(OC)cc2O)nc1	-62*	-1	13µM*	10	?	?
Cn1c(N)c(C(=O)COC(=O)Cc2ccc(Br)cc2)c(=O)n(C)c1=O	19	.	.	.	-6%	.
COc1ccc2c(=O)c3c(=O)n(Cc4ccco4)c(-c4ccc(C)cc4)nc3oc2c1	10	-1	?	32	-29%	14%
Nc1ccc2c(c1Cl)C(=O)c1ccc(N)c(Cl)c1C2=O	18	34*	103%	70*	-15%	122%
COc1ccc(CCNC(=O)CN2c3cccc4cccc(c34)S2(=O)=O)cc1	-38	.	-21%	.	3%	0%
CC[Si](CC)(CC)O[C@H]([C@@H](C)COCOC)[C@@H](C)COCc1ccc(OC)cc1	.	-1	.	27	.	.
SMILES	HCMV inh	CHX counter	Pf growth 48h	Shiga toxin inh	HCV inhibitor	Pf growth 96h
O=C1NC(=S)SC1=Cc1ccccc1Cl	23	.	.	.	9%	.
CN1CCN(C(=S)Nc2cc([N+](=O)[O-])ccc2Cl)CC1	-10	11*	18%	-2	-6%	10%
O=c1c2ccccc2sc2c(CO)ccc(NCCN3CCCCC3)c12	-98*	.	.	.	?	.
CCOC(=O)CC1C(=O)NCCN1C(=O)c1ccc(Cl)c(Cl)c1 (stereo not drawn)	.	-5	.	-4	6%	34%
O=C(NC1CCS(=O)(=O)C1)Oc1ccccc1 (stereo not drawn)	46	-6	.	-22	5%	-4%
Cc1cc(C)n2c(Nc3c(C)cccc3C)c(-c3ccccn3)nc2n1	-69*	.	.	.	.	.
O=C(O)c1cccnc1C(=O)c1ccccc1	38	.	.	.	19%	.
CCOC(=O)c1cnc2ccc(C)cc2c1N(C)Cc1ccccc1	-60*	2	?	22	-16%	?
COc1ccc(C2C=C(c3ccc(C)cc3)Nc3c(C(=O)Nc4ccccc4)cnn32)cc1 (stereo not drawn)	-24	.	.	.	.	.
COCc1cc(C)nc2sc(C(=O)N3CCN(c4ccccc4)CC3)c(N)c12	23	3	.	18	-22%	19%
CC(CCc1ccccc1)NC(=O)CN1CCN(c2ccc(O)cc2)CC1 (stereo not drawn)	-29	-2	?	10	-29%	?
O=C1CC(c2nc3ccccc3n2CCC2CCCCC2)CN1c1ccccc1Cl (stereo not drawn)	-1	.	.	.	.	.
Cc1coc2c(C)c3oc(=O)c(CCC(=O)N4CCCCC4)c(C)c3cc12	-20	.	.	.	.	.
COc1ccc(C(=O)NCC(c2ccco2)N2CCc3ccccc3C2)c(OC)c1 (stereo not drawn)	-30	.	.	.	.	.
CC1(C)Cc2c(sc(NC(=O)c3ccco3)c2C#N)CO1	16	28*	223%	22	-11%	.
CCOc1ccc(NC(=O)CCNc2c(N3CCCC3)c(=O)c2=O)cc1	-61*	0	2%	15	0%	54%
CCOc1ccccc1N(C)C(=O)CCS(=O)(=O)c1ccc2c(c1)NC(=O)C(C)S2 (stereo not drawn)	-18	-10	?	-7	?	104%
Cc1ccc(NC(=O)Cn2cccc2)c(Br)c1	-1	14	1%	45*	-30%	.
CCc1nnc(NC(=O)C2CCCN(S(=O)(=O)c3ccc(OC)cc3)C2)s1 (stereo not drawn)	-25	38*	34%	72*	0%	34%
C=CCc1cccc(/C=N/NC(=O)c2ccc3nc[nH]c3c2)c1O	-101*	9	?	-2	?	?
CCOC(=O)c1ccc(CSc2nnc(-c3ccncc3)n2N)cc1	-11	41*	-25%	77	-8%	23%
Cc1c(C(=O)NCC2CCCO2)oc2ccc(S(=O)(=O)N3CC(C)CC(C)C3)cc12 (stereo not drawn)	-13	-2	.	-15	8%	126%
O=C(CN1C(=O)C(=O)N(C2CCCC2)C1=O)Nc1ccc(F)cc1F	16	.	-24%	.	-13%	-1%
